Most compounds without a hit are left out; they make up all but 2.2% or so of the library.
PAX8 inh HTS: inhibitors of PAX8 transcriptional activity in RMG-I cells; inhibition, % at 12.6 µM; RMG-I TPO-luciferase reporter, SteadyGlo, 24 h; 360,000 compounds, 1.2% hits; AID 652154;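 active = mean replicate inhibition at least 60% with every replicate also reaching 60%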;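 note: luciferase light reporting Pax8 driven TPO promoter activity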
Shn3 3UTR inh: reduces Shn3 3'UTR luciferase signal in osteoblasts; inhibition, % at 12.5 µM; Clone20 osteoblast Shn3 3'UTR firefly luciferase, 24 h; 360,000 compounds, 0.52% hits;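 active = mean inhibition of at least 75% with every replicate also reaching 75%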
LMP1 NFkB inh: inhibitors of Epstein-Barr LMP1-induced NF-kappaB reporter | LMP1-induced NF-kappaB luciferase reporter cells, luminescence | inhibition, % at 12.5 µM | 350,000 compounds, 0.69% hits | AID 504558; in the data active = inhibition above about 41%
LGR2 antag: inhibitors of bursicon-induced Drosophila LGR2 receptor cAMP signaling | HEK293 LGR2, CRE-luciferase, bursicon-stimulated, 4 h | 380,000 compounds, 0.35% hits | inhibition, % at 9.99 µM;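 active = drop in luminescence signal, shown as inhibition above about 50% in the replicate tests, limit read from the data, passing the limit was not always enough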;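 note: agonist challenge used bursicon conditioned medium at about half maximal strength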
MITF TRPM1 inh: MITF TRPM1 promoter inhibition in SK-MEL-5 cells; inhibition, % at 12.5 µM; 330,000 compounds, 0.83% hits; SK-MEL-5 TRPM1 promoter luciferase, 24 h;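 active = mean inhibition across replicates of 60% or more, whatever share of single replicates reaches that level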
EWS-Fli inh: inhibitors of EWS/Fli oncoprotein transcriptional activity; 350,000 compounds, 0.67% hits; inhibition, % at 12.6 µM; A673 NR0B1-luciferase reporter, viability-normalised;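 active = mean inhibition of at least 50% after viability correction, with every replicate also passing that limit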;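 note: firefly luciferase signal divided by Alamar Blue viability fluorescence both relative to DMSO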
Numbers stand for hits; 0 = inactive; - = no result given; ! = not confirmed by another sample.

SMILES | PAX8 inh HTS | Shn3 3UTR inh | LMP1 NFkB inh | LGR2 antag | MITF TRPM1 inh | EWS-Fli inh
CCOC(=O)/C=C(\C)Sc1cc(=O)oc2ccccc12 | 64 | 0 | 50 | - | 0 | -
O=[N+]([O-])c1ccccc1N=Nc1c(O)[nH]c2ccc(F)cc12 | 0 | 85 | 0 | 0 | 0 | 0
O=c1oc(-c2ccccc2)cc2ccccc12 | - | 0 | - | 0 | - | 0
CC(C)C#Cc1cnc2c(c1)C(=O)N([C@H](C)CO)C[C@H](C)[C@@H](CN(C)C(=O)Nc1cccc(F)c1)O2 | 0 | - | - | 0 | - | 0
C[C@H](CO)N1C[C@H](C)[C@H](CN(C)Cc2ccc(Cl)c(Cl)c2)Oc2ccc(NS(=O)(=O)c3cn(C)cn3)cc2CC1=O | 0 | - | - | 0 | - | 65
C[C@H]1CN([C@@H](C)CO)C(=O)c2cccc(NC(=O)c3ccc(-c4nccs4)cc3)c2O[C@H]1CN(C)S(=O)(=O)c1ccc(Cl)cc1 | 0 | - | - | 0 | - | 0
Cn1c(N)c(C(=O)COC(=O)c2cc(S(=O)(=O)N3CCOCC3)ccc2F)c(=O)n(C)c1=O | 0 | 0 | 0 | 0 | 82 | 67
C[C@H]1CN([C@@H](C)CO)C(=O)c2cc(C#CC3CCCC3)cnc2O[C@H]1CN(C)C(=O)Nc1ccccc1 | 0 | - | - | 0 | - | 0
CN1c2ccccc2C(C)(C)C12C=Nc1c(cc(N3CCOCC3)c3ccccc13)O2 (stereo unspecified) | 72 | - | 0 | - | 0 | -
c1csc(CNc2ncnc3sccc23)c1 | - | 89.2 | 0 | - | 0 | -
CN(CCC#N)C(=O)COC(=O)c1ccccc1C(=O)c1ccc(Cl)c([N+](=O)[O-])c1 | 0 | 0 | 0 | - | 66 | 0
O=C(O)/C=C\C(=O)NCc1ccccc1 | 0 | 0 | 0 | - | 0 | -
O=C(Nc1ccc(S(=O)(=O)N2CCCCCC2)cc1)c1[nH]ncc1[N+](=O)[O-] | 0 | 0 | 0 | 0 | 70.2 | -
Cc1ccc([N+](=O)[O-])cc1N=Nc1c(C)[nH]n(C(N)=S)c1=O | 0 | 0 | 0 | 0 | 0 | 0
Cc1noc(C)c1NC(=O)Nc1cccc2c1O[C@H](CN(C)Cc1ccccc1)[C@@H](C)CN([C@H](C)CO)C2=O | 0 | - | - | 0 | - | 0
COc1ccc(CN(C)C[C@H]2OCCCC[C@@H](C)Oc3ccc(NC(=O)Nc4ccccc4)cc3C(=O)N([C@H](C)CO)C[C@H]2C)cc1 | 0 | - | - | 0 | - | 0
COc1ccc(NC(=O)Nc2ccc3c(c2)CC(=O)N([C@@H](C)CO)C[C@@H](C)[C@H](CN(C)C(=O)Nc2ccc4c(c2)OCO4)O3)cc1 | 0 | - | - | 0 | - | 0
Cc1ccc(/C=N/Nc2ccc(C(=O)O)cc2)s1 | 75 | 0 | 70 | 90 | 81 | 67
CCn1c(CCNC(=O)c2ccc(OC)cc2)nnc1SCc1ccc(Cl)cc1Cl | - | 0 | 66 | 0 | 0 | -
CCn1c(NC(=O)c2ccc(C)cc2)c2ccccc2nc1=O | - | 0 | 79 | - | 0 | -
Cc1nc2c(O)c3c(c(O)c2nc1C)C1C=CC3CC1 | 0 | 97 | 68 | 0 | 63 | 0
COc1ccc(S(=O)(=O)Nc2ccc3c(c2)C(=O)N([C@@H](C)CO)C[C@@H](C)[C@@H](CN(C)Cc2ccc(C(F)(F)F)cc2)OCCCC[C@H](C)O3)cc1 | 0 | - | - | 0 | - | 0
C[C@@H]1CN([C@@H](C)CO)C(=O)Cc2cc(NC(=O)C3CC3)ccc2O[C@@H]1CN(C)Cc1ccc2c(c1)OCO2 | 0 | - | - | 0 | - | 0
CCCOCCOC(=O)c1[nH]c2c(c1C)C(=O)CC(c1cc(OC)ccc1OC)C2 (stereo unspecified) | 0 | 0 | 0 | 0 | 0 | 56
COc1ccc(NC(=O)NC[C@H]2CC[C@H]3[C@H](CN3Cc3ccccc3C(=O)O)O2)cc1 | - | - | - | - | - | 0
SMILES | PAX8 inh HTS | Shn3 3UTR inh | LMP1 NFkB inh | LGR2 antag | MITF TRPM1 inh | EWS-Fli inh
CCOC(=O)c1c(NC(=S)N2CCCCC2)sc2c1CCN(C(=O)OCC)C2 | 0 | 0 | - | - | - | 0
COc1ccccc1CNC(=O)C[C@H]1CC[C@@H]2[C@H](COC[C@@H](O)CN2C(=O)Nc2ccccc2)O1 | 0 | - | - | 0 | - | 0
CO[C@@H]1CN(C)C(=O)c2cc(NC(C)=O)ccc2OC[C@@H](C)N(C(=O)c2ccccn2)C[C@@H]1C | - | - | - | 0 | - | 0
COCC(=O)Nc1ccc2c(c1)C(=O)N(C)C[C@@H](OC)[C@@H](C)CN(Cc1ccccc1)[C@@H](C)CO2 | - | - | - | 0 | - | 0
CCC(=O)N1CCCCN2[C@H](CO)[C@@H](c3ccc(C#Cc4ccccc4F)cc3)[C@@H]2C1 | 0 | - | - | 0 | - | 0
Cc1ccc(C(=O)C[n+]2cc(-c3ccc(C)cc3)n3c2CCCCC3)cc1 | - | 0 | 0 | - | 76 | -
C[C@@H]1CCCCO[C@@H](CN(C)Cc2ccc(Cl)c(Cl)c2)[C@@H](C)CN([C@H](C)CO)C(=O)c2cc(NC(=O)CCC(F)(F)F)ccc2O1 | 67! | 0 | 0 | 0 | - | 0
C[C@H](NC(=O)C[C@H]1C[C@@H]2c3cc(NC(=O)Cc4ccncc4)ccc3O[C@@H]2[C@H](CO)O1)c1ccccc1 | 0 | - | - | 0 | - | 0
